Experimental data taken from PubChem BioAssay AID1159580 (chemical genetic matrix, 2015).
About 2,000 (36%) of roughly 5,500 compounds were called active. Another 18% or so got no clear call; they are omitted. Cut-off read from the data, not from the text of the source: active = normalized growth mostly below about 0.91 (no sharp cut-off); inconclusive = no clear call, values can overlap the other calls; inactive = mostly above about 0.92. The list shows a part of the results.

Assay: chemical genetic growth profiling, strain panel (AID 1159580);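 note: tested at 20 µM; growth read once vehicle control cultures reached saturation at 30 °C; 1 = growth at the plate median or of vehicle wells; lower values mean less growth of the strain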
Conditions: S. cerevisiae deletion strains, growth OD

Measured: normalized growth

CC1(C)CC(O)C2(C)CCC3(C)C(=CCC4C5(C)CCC(O)C(C)(CO)C5CCC43C)C2C1 (configuration not stated)
inactive: locus YAL021C, strain ccr4, stronger effect = lower value 1.02 | locus YAL026C, strain drs2, stronger effect = lower value 1.03 | locus YAL030W, strain snc1, stronger effect = lower value 1.02 | locus YBL061C, strain skt5, stronger effect = lower value 1.03 | locus YBR009C, strain hhf1, stronger effect = lower value 1.02 | locus YBR023C, strain chs3, stronger effect = lower value 1.03 | locus YBR171W, strain sec66, stronger effect = lower value 1.03 | locus YBR231C, strain swc5, stronger effect = lower value 1.03 | locus YBR279W, strain paf1, stronger effect = lower value 1.02 | locus YCL011C, strain gbp2, stronger effect = lower value 1.03 | locus YCL016C, strain dcc1, stronger effect = lower value 1.03 | locus YCL061C, strain MRC1, stronger effect = lower value 1.02 | locus YCL069W, strain vba3, stronger effect = lower value 1.03 | locus YCR088W, strain abp1, stronger effect = lower value 1.03 | locus YDL005C, strain med2, stronger effect = lower value 1.03 | locus YDL040C, strain nat1, stronger effect = lower value 1.03 | locus YDR001C, strain nth1, stronger effect = lower value 1.02 | locus YDR069C, strain doa4, stronger effect = lower value 1.04 | locus YDR137W, strain rgp1, stronger effect = lower value 0.956 | locus YDR159W, strain sac3, stronger effect = lower value 1.04 | locus YDR195W, strain ref2 1 | locus YDR297W, strain sur2, stronger effect = lower value 1.02 | locus YDR334W, strain swr1, stronger effect = lower value 1.03 | locus YDR335W, strain msn5, stronger effect = lower value 1.03 | locus YDR392W, strain spt3, stronger effect = lower value 1.03 | locus YEL003W, strain gim4, stronger effect = lower value 1.02 | locus YEL037C, strain rad23, stronger effect = lower value 1.02 | locus YEL061C, strain CIN8 (second series), stronger effect = lower value 1.02 | locus YER015W, strain faa2, stronger effect = lower value 1.02 | locus YER016W, strain bim1, stronger effect = lower value 1.03 | locus YER111C, strain swi4, stronger effect = lower value 1.03 | locus YER155C, strain BEM2 (second series), stronger effect = lower value 1.04 | locus YFR010W, strain ubp6, stronger effect = lower value 1.03 | locus YGL167C, strain pmr1, stronger effect = lower value 1.02 | locus YGL173C, strain kem1, stronger effect = lower value 1.03 | locus YGL227W, strain vid30, stronger effect = lower value 1.03 | locus YGL240W, strain doc1, stronger effect = lower value 1.02 | locus YGL253W, strain hxk2, stronger effect = lower value 1.03 | locus YHR013C, strain ard1, stronger effect = lower value 1.04 | locus YHR027C, strain rpn1, stronger effect = lower value 1.02 | locus YHR142W, strain chs7, stronger effect = lower value 1.03 | locus YJL092W, strain hpr5, stronger effect = lower value 1.03 | locus YJL095W, strain BCK1 (second series), stronger effect = lower value 1.04 | locus YJL115W, strain asf1, stronger effect = lower value 1.04 | locus YJL129C, strain trk1, stronger effect = lower value 1.04 | locus YJL154C, strain vps35, stronger effect = lower value 1.02 | locus YJL164C, strain tpk1, stronger effect = lower value 1.03 | locus YJL166W, strain qcr8, stronger effect = lower value 1.02 | locus YJL187C, strain SWE1, stronger effect = lower value 1.02 | locus YKL160W, strain elf1, stronger effect = lower value 1.02 | locus YKR026C, strain gcn3, stronger effect = lower value 1.04 | locus YKR091W, strain srl3, stronger effect = lower value 1.03 | locus YLL001W, strain dnm1, stronger effect = lower value 1.03 | locus YLL026W, stronger effect = lower value 1.03 | locus YLL041C, strain sdh2, stronger effect = lower value 1.03 | locus YLR027C, strain aat2, stronger effect = lower value 1.03 | locus YLR221C, strain rsa3, stronger effect = lower value 1.02 | locus YLR258W, strain gsy2, stronger effect = lower value 1.04 | locus YLR262C, strain YPT6 (second series), stronger effect = lower value 0.994 | locus YLR320W, strain mms22, stronger effect = lower value 1.04 | locus YLR342W, strain FKS1, stronger effect = lower value 1.02 | locus YLR357W, strain rsc2, stronger effect = lower value 1.02 | locus YLR370C, strain arc18, stronger effect = lower value 1.03 | locus YLR384C, strain iki3, stronger effect = lower value 1.03 | locus YML120C, strain ndi1, stronger effect = lower value 1.04 | locus YMR058W, strain fet3, stronger effect = lower value 1.02 | locus YMR125W, strain sto1, stronger effect = lower value 1.04 | locus YMR129W, stronger effect = lower value 1.02 | locus YMR205C, strain PFK2, stronger effect = lower value 1.03 | locus YMR231W, strain pep5, stronger effect = lower value 1.03 | locus YNL071W, strain lat1, stronger effect = lower value 1.02 | locus YNL209W, strain ssb2, stronger effect = lower value 1.03 | locus YNL248C, strain rpa49, stronger effect = lower value 1.02 | locus YNL322C, strain KRE1 (second series), stronger effect = lower value 1.02 | locus YNR049C, strain mso1, stronger effect = lower value 1.04 | locus YOR001W, strain rrp6, stronger effect = lower value 1.04 | locus YOR070C, strain gyp1, stronger effect = lower value 1.03 | locus YOR080W, strain dia2, stronger effect = lower value 1.03 | locus YOR083W, strain WHI5, stronger effect = lower value 1.02 | locus YOR106W, strain vam3, stronger effect = lower value 1.03 | locus YOR265W, strain rbl2, stronger effect = lower value 1.03 | locus YOR270C, strain vph1, stronger effect = lower value 1.03 | locus YOR290C, strain snf2, stronger effect = lower value 1.03 | locus YPL051W, strain arl3, stronger effect = lower value 1.02 | locus YPL078C, strain atp4, stronger effect = lower value 1.03 | locus YPL106C, strain sse1, stronger effect = lower value 1.05 | locus YPL240C, strain hsp82, stronger effect = lower value 1.03
